Laboratory results: PubChem BioAssay AID1159580 (chemical genetic matrix, 2015)
Hit rate of the full screen: of about 5,500 compounds, about 2,000 (36%) were called active. Roughly 18% stayed inconclusive and do not appear here. Rule as the data show it: active = normalized growth mostly below about 0.91 (no sharp cut-off); inconclusive = no clear call, values can overlap the other calls; inactive = mostly above about 0.92. The list shows a part of the results.

Assay: chemical genetic growth profiling, strain panel (AID 1159580);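 also: tested at 20 µM; growth read once vehicle control cultures reached saturation at 30 °C; 1 = growth at the plate median or of vehicle wells; lower values mean less growth of the strain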
Settings: growth OD

Measured: normalized growth

CCCN1C[C@H](CSC)C[C@@H]2c3cccc4[nH]cc(c34)C[C@H]21
inactive: S. cerevisiae deletion strains, locus YKL009W, strain mrt4, active compounds read low 1.01 | S. cerevisiae deletion strains, locus YKL068W, active compounds read low 1.02 | S. cerevisiae deletion strains, locus YKL085W, strain MDH1 (second series), active compounds read low 1 | S. cerevisiae deletion strains, locus YKL085W, strain MDH1, active compounds read low 1 | S. cerevisiae deletion strains, locus YKL160W, strain elf1, active compounds read low 1.01 | S. cerevisiae deletion strains, locus YKL190W, strain CNB1, active compounds read low 0.995 | S. cerevisiae deletion strains, locus YKR001C, strain vps1, active compounds read low 1.02 | S. cerevisiae deletion strains, locus YKR026C, strain gcn3, active compounds read low 1.02 | S. cerevisiae deletion strains, locus YKR091W, strain srl3, active compounds read low 0.997 | S. cerevisiae deletion strains, locus YLL001W, strain dnm1, active compounds read low 1 | S. cerevisiae deletion strains, locus YLL026W, active compounds read low 1.01 | S. cerevisiae deletion strains, locus YLL041C, strain sdh2, active compounds read low 0.995 | S. cerevisiae deletion strains, locus YLR027C, strain aat2, active compounds read low 1 | S. cerevisiae deletion strains, locus YLR039C, strain RIC1, active compounds read low 1.11 | S. cerevisiae deletion strains, locus YLR058C, strain SHM2, active compounds read low 1.01 | S. cerevisiae deletion strains, locus YLR102C, strain apc9, active compounds read low 1.03 | S. cerevisiae deletion strains, locus YLR113W, strain HOG1, active compounds read low 1.06 | S. cerevisiae deletion strains, locus YLR221C, strain rsa3, active compounds read low 1 | S. cerevisiae deletion strains, locus YLR258W, strain gsy2, active compounds read low 1.01 | S. cerevisiae deletion strains, locus YLR262C, strain YPT6 (second series), active compounds read low 1.07 | S. cerevisiae deletion strains, locus YLR262C, strain YPT6, active compounds read low 1.09 | S. cerevisiae deletion strains, locus YLR268W, strain sec22, active compounds read low 1 | S. cerevisiae deletion strains, locus YLR320W, strain mms22, active compounds read low 0.984 | S. cerevisiae deletion strains, locus YLR330W, strain CHS5, active compounds read low 0.999 | S. cerevisiae deletion strains, locus YLR342W, strain FKS1 (second series), active compounds read low 1.01 | S. cerevisiae deletion strains, locus YLR342W, strain FKS1, active compounds read low 1 | S. cerevisiae deletion strains, locus YLR357W, strain rsc2, active compounds read low 0.982 | S. cerevisiae deletion strains, locus YLR370C, strain arc18, active compounds read low 1.01 | S. cerevisiae deletion strains, locus YLR371W, strain rom2, active compounds read low 1.02 | S. cerevisiae deletion strains, locus YLR384C, strain iki3, active compounds read low 1 | S. cerevisiae deletion strains, locus YLR418C, strain cdc73, active compounds read low 0.985 | S. cerevisiae deletion strains, locus YML016C, strain PPZ1, active compounds read low 0.998 | S. cerevisiae deletion strains, locus YML032C, strain rad52, active compounds read low 1.03 | S. cerevisiae deletion strains, locus YML120C, strain ndi1, active compounds read low 1.02 | S. cerevisiae deletion strains, locus YML124C, strain tub3, active compounds read low 1.02 | S. cerevisiae deletion strains, locus YMR058W, strain fet3, active compounds read low 0.999 | S. cerevisiae deletion strains, locus YMR078C, strain ctf18, active compounds read low 1.03 | S. cerevisiae deletion strains, locus YMR125W, strain sto1, active compounds read low 1.02 | S. cerevisiae deletion strains, locus YMR129W, active compounds read low 1.02 | S. cerevisiae deletion strains, locus YMR205C, strain PFK2, active compounds read low 1.02 | S. cerevisiae deletion strains, locus YMR223W, strain ubp8, active compounds read low 1.02 | S. cerevisiae deletion strains, locus YMR231W, strain pep5, active compounds read low 1.02 | S. cerevisiae deletion strains, locus YMR263W, strain SAP30, active compounds read low 0.979 | S. cerevisiae deletion strains, locus YMR307W, strain GAS1, active compounds read low 1.03 | S. cerevisiae deletion strains, locus YNL067W, strain RPL9B, active compounds read low 0.975 | S. cerevisiae deletion strains, locus YNL071W, strain lat1, active compounds read low 1.02 | S. cerevisiae deletion strains, locus YNL128W, strain TEP1, active compounds read low 0.984 | S. cerevisiae deletion strains, locus YNL153C, strain GIM3, active compounds read low 0.983 | S. cerevisiae deletion strains, locus YNL183C, strain NPR1, active compounds read low 0.991 | S. cerevisiae deletion strains, locus YNL209W, strain ssb2, active compounds read low 1 | S. cerevisiae deletion strains, locus YNL233W, strain BNI4, active compounds read low 0.981 | S. cerevisiae deletion strains, locus YNL248C, strain rpa49, active compounds read low 0.945 | S. cerevisiae deletion strains, locus YNL250W, strain rad50, active compounds read low 1 | S. cerevisiae deletion strains, locus YNL271C, strain bni1, active compounds read low 1.02 | S. cerevisiae deletion strains, locus YNL298W, strain CLA4, active compounds read low 1.02 | S. cerevisiae deletion strains, locus YNL307C, strain MCK1, active compounds read low 1.03 | S. cerevisiae deletion strains, locus YNL322C, strain KRE1 (second series), active compounds read low 1.01 | S. cerevisiae deletion strains, locus YNL322C, strain KRE1, active compounds read low 1 | S. cerevisiae deletion strains, locus YNR049C, strain mso1, active compounds read low 1.01 | S. cerevisiae deletion strains, locus YNR052C, strain pop2, active compounds read low 1.02 | S. cerevisiae deletion strains, locus YOL006C, strain TOP1, active compounds read low 0.966 | S. cerevisiae deletion strains, locus YOL012C, strain htz1 0.77 | S. cerevisiae deletion strains, locus YOL147C, strain pex11, active compounds read low 1.02 | S. cerevisiae deletion strains, locus YOR001W, strain rrp6, active compounds read low 0.983 | S. cerevisiae deletion strains, locus YOR061W, strain CKA2, active compounds read low 0.992 | S. cerevisiae deletion strains, locus YOR069W, strain VPS5, active compounds read low 0.989 | S. cerevisiae deletion strains, locus YOR070C, strain gyp1, active compounds read low 0.997 | S. cerevisiae deletion strains, locus YOR080W, strain dia2, active compounds read low 1.02 | S. cerevisiae deletion strains, locus YOR083W, strain WHI5, active compounds read low 0.966 | S. cerevisiae deletion strains, locus YOR106W, strain vam3, active compounds read low 1.01 | S. cerevisiae deletion strains, locus YOR136W, strain idh2, active compounds read low 1.02 | S. cerevisiae deletion strains, locus YOR144C, strain elg1, active compounds read low 1.01 | S. cerevisiae deletion strains, locus YOR184W, strain ser1, active compounds read low 1.05 | S. cerevisiae deletion strains, locus YOR231W, strain MKK1, active compounds read low 1.08 | S. cerevisiae deletion strains, locus YOR265W, strain rbl2, active compounds read low 1.02 | S. cerevisiae deletion strains, locus YOR270C, strain vph1, active compounds read low 1.07 | S. cerevisiae deletion strains, locus YOR290C, strain snf2, active compounds read low 1 | S. cerevisiae deletion strains, locus YOR316C, strain cot1, active compounds read low 1.02 | S. cerevisiae deletion strains, locus YPL051W, strain arl3, active compounds read low 1.01 | S. cerevisiae deletion strains, locus YPL055C, strain LGE1, active compounds read low 0.946 | S. cerevisiae deletion strains, locus YPL078C, strain atp4, active compounds read low 1.01 | S. cerevisiae deletion strains, locus YPL106C, strain sse1, active compounds read low 1.03 | S. cerevisiae deletion strains, locus YPL240C, strain hsp82, active compounds read low 1.01 | S. cerevisiae deletion strains, locus YPL241C, strain CIN2, active compounds read low 1.03 | S. cerevisiae deletion strains, locus YPL256C, strain CLN2, active compounds read low 1.06 | S. cerevisiae deletion strains, locus YPR119W, strain clb2, active compounds read low 1.02 | S. cerevisiae deletion strains, locus YPR141C, strain kar3, active compounds read low 1.01 | S. cerevisiae deletion strains, locus YPR163C, strain tif3, active compounds read low 1.02 | S. cerevisiae deletion strains, locus YPR167C, strain met16, active compounds read low 1.02 | S. cerevisiae deletion strains, strain wtn01, active compounds read low 0.995 | S. cerevisiae strains, strain wild type, active compounds read low 0.997
